According to the supplement of paper PMC6555819:

Key:
Experiment in all cases: PBM binding z-score (relative to random genomic background probes); higher = stronger binding; sequences stand for … in GC…GCGATTGACAGCGTAGAATGAAGG
[1] = system: FXR:RXRa (NR concentration 270 nM, RXRa partner concentration 90 nM)
Summary of the method: (§1)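 Binding z-scores were set against random background probes. The data came from custom Agilent 4×180K protein-binding microarrays carrying double-stranded probes with 34-nt variable regions, incubated 1 h with ligand-free nuclear receptor dimers. Partner-specific antibodies detected binding, and scanned fluorescence was regression-normalized.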

[2] = system: LXRa:RXRa (NR concentration 270 nM, RXRa partner concentration 90 nM)
Summary of the method: as §1

[3] = system: LXRa homodimer (NR concentration 270 nM)
Summary of the method: as §1

[4] = system: LXRb:RXRa (NR concentration 270 nM, RXRa partner concentration 90 nM)
Summary of the method: as §1

[5] = system: LXRb homodimer (NR concentration 270 nM)
Summary of the method: as §1

[6] = system: PPARa:RXRa (NR concentration 270 nM, RXRa partner concentration 90 nM)
Summary of the method: as §1

[7] = system: PPARg:RXRa (NR concentration 180 nM, RXRa partner concentration 90 nM)
Summary of the method: as §1

[8] = system: PPARg:RXRa 270nM:90nM, anti-RXR (NR concentration 270 nM, RXRa partner concentration 90 nM)
Summary of the method: as §1

[9] = system: PPARg:RXRa 30nM:10nM, anti-RXR (NR concentration 30 nM, RXRa partner concentration 10 nM)
Summary of the method: as §1

[10] = system: PPARg:RXRa 90nM:30nM, anti-RXR (NR concentration 90 nM, RXRa partner concentration 30 nM)
Summary of the method: as §1

[11] = system: PPARg:RXRa DBDmut IVT, anti-RXR (DBD mutation: RXRa K156A/R161A, NR concentration 270 nM, RXRa partner concentration 90 nM)
Summary of the method: as §1

[12] = system: PPARg:RXRa IVT, anti-PPARg (NR concentration 270 nM, RXRa partner concentration 90 nM)
Summary of the method: as §1

[13] = system: PPARg DBDmut:RXRa IVT, anti-PPARg (DBD mutation: PPARg1 K132A/R137A, NR concentration 270 nM, RXRa partner concentration 90 nM)
Summary of the method: as §1

[14] = system: PPARg DBDmut IVT, anti-PPARg (DBD mutation: PPARg1 K132A/R137A, NR concentration 270 nM)
Summary of the method: as §1

[15] = system: PPARg homodimer (NR concentration 180 nM)
Summary of the method: as §1

[16] = system: PXR:RXRa (NR concentration 270 nM, RXRa partner concentration 90 nM)
Summary of the method: as §1

[17] = system: PXR homodimer (NR concentration 270 nM)
Summary of the method: as §1

[18] = system: RARa:RXR (NR concentration 270 nM, RXRa partner concentration 90 nM)
Summary of the method: as §1

[19] = system: RARa homodimer (NR concentration 270 nM)
Summary of the method: as §1

[20] = system: RARb:RXRa (NR concentration 270 nM, RXRa partner concentration 90 nM)
Summary of the method: as §1

Sequence	PBM binding z-score [1]	PBM binding z-score [2]	PBM binding z-score [3]	PBM binding z-score [4]	PBM binding z-score [5]	PBM binding z-score [6]	PBM binding z-score [7]	PBM binding z-score [8]	PBM binding z-score [9]	PBM binding z-score [10]	PBM binding z-score [11]	PBM binding z-score [12]	PBM binding z-score [13]	PBM binding z-score [14]	PBM binding z-score [15]	PBM binding z-score [16]	PBM binding z-score [17]	PBM binding z-score [18]	PBM binding z-score [19]	PBM binding z-score [20]
ATATGTAGGTTACAACCGGGTCATTCAGGCTATG	2.4	4.01	1.33	2.93	0.715	4.68	5.74	5.17	3.03	4.61	7.11	7.41	3.31	2.35	2.21	3.88	1.71	3.96	0.487	2.36
CCTACTGGGCCGCGAAAGGTCATTGATTCAGTGA	3.37	4.49	3.63	3.85	0.0149	4.35	1.94	3.69	0.701	2.76	2.81	3.04	-1.14	-0.345	3.03	5.13	1.47	5.27	0.0232	3.81
CCTACTGGGCCACGAAAGGTCATAGATTCAGTGA	3.74	5.02	4.02	4.2	0.194	4.78	4.68	4.98	2.28	4.2	5.75	6.04	0.35	1.08	3.16	4.97	0.915	5.39	0.471	4.03
ATCTCTAGATAACCAAGTTCAGTGAATGCCGAAC	0.0637	0.348	0.591	0.348	0.0515	-0.00769	0.236	-0.141	0.124	-0.0247	-0.316	0.0781	0.627	0.782	0.44	1.1	1.09	0.424	0.885	0.556
CGTCCAAGGACAGCAGGTCAGTGAAAGCGACGTG	0.0413	-0.0225	-0.497	-0.229	-1.12	0.599	0.186	-0.344	-0.721	-0.226	0.0757	0.113	-1.43	-0.869	-0.0601	0.288	-0.263	0.676	-0.162	2.37
CGAACTAGGTCAGAACAGGAGAGTGAAGGATGAT	0.927	0.589	-0.174	0.371	-0.252	3.11	5.25	4.6	1.34	3.7	7.25	7.15	1.13	1.4	0.511	0.126	-0.235	0.576	0.206	2.94
GCTCGGAGGACAAGGTCAGAGCTTTGTCCGTAGA	1.71	2.02	-0.543	1.29	-0.667	2.5	0.957	1.67	-0.521	0.794	-0.433	0.861	-1.56	-1.45	0.708	1.55	-0.264	2.24	-0.542	3.52
CCGACTGGGGCAAAGGTTAGCATACTCAGTACGA	0.945	0.762	-0.315	1.27	-1.29	4.88	10.7	8.69	9.08	9.54	4.94	4.9	-0.151	-1.37	1.58	1.47	-0.542	2.78	-0.0647	1.99
TCGTATAGGTAAAAGGTGAAAGTCGGTGTGGTAA	1.99	2.05	0.453	2.23	0.0721	4.51	6.49	7.01	6.31	7.11	3.45	3.77	0.0937	0.179	2.3	1.96	1.02	3.01	1.25	2.08
ATCTCTAGCTAACCAAGTTCAGTGAATGCCGAAC	-0.0786	0.353	0.78	0.261	0.798	-0.0272	-0.107	-0.251	-0.294	-0.0743	-0.58	-0.0463	0.368	0.475	0.651	1.32	1.49	0.181	0.128	0.746
CGTCCAAGGTCAATGCTAGGTCTGTGAAAGCATT	6.34	4.7	0.321	3.41	0.865	5.01	3.28	3.99	0.804	2.73	3.09	3.37	0.249	0.0297	2.17	3.74	0.712	3.88	0.767	5
CCGACCGGGGCAAGGTTACCATAACGCACAGCCA	0.591	1.02	-0.0287	0.604	-0.88	1.3	1.3	1.18	-0.0517	0.495	0.434	0.22	-0.24	-0.801	0.684	0.376	-0.0438	1.28	0.236	1.97
ATATGTAGGCTATCGGGTCATTCAGTTTGCGCAT	1.71	1.58	0.22	1.95	0.313	3.69	4.12	3.83	1.92	3.21	5.77	5.5	1.43	1.46	1.08	2.87	6.85	2.54	0.357	1.72
CGTTAAAGTTCAACTAAGGTAACGTAAAGCACGC	7.01	6.26	4.48	4.01	1.89	4.8	3.71	4.36	1.66	3.27	0.607	1.7	1.25	1.18	2.84	5.26	3.31	3.9	1.26	5.17
